Measured values published in PubChem BioAssay AID492990 (National Center for Advancing Translational Sciences (NCATS), 2010).
Unmarked numbers belong to inactive results.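 The calls were made as follows: active = clear integrase inhibition at one or more tested doses, judged significant by the depositor; inactive = only baseline response.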

Tested on: HIV-1 integrase
Assay: Gel-Based Assay for Inhibitors of HIV Integrase: Counterscreen for TDP1
Settings: recombinant HIV-1 integrase, 32P DNA gel densitometry; series mostly up to 333 µM; inhibition %, high = inhibition: at the top concentration
Procedure: HIV Integrase enables the HIV virus to integrate its genetic material into host cells's DNA. This particular assay was utilized as a counterscreen for inhibitors of human tyrosyl DNA phosphodiesterase I (Tdp1). See probe development summary bioassay AID 485312 for further details on the tdp1 inhibitors project.
HIV-1 integrase catalytic assay was carried out as previously described [Marchand et al. Methods in Enzymology 2001] by mixing 400 nM recombinant integrase with 20 nM [32P] radiolabeled DNA substrate in a buffer containing 50 mM MOPS, pH 7.2, 7.5 mM MgCl2, 14.3 mM 2-mercaptoethanol, and the drug of interest or 10% DMSO. Reactions were incubated at 37 degrees C for 1 h and quenched by the addition of an equal volume of gel loading dye (formamide with 0.25% bromophenol blue, 0.25% xylene cyanol and 5 mM EDTA). Reaction products were separated on a 16% polyacrylamide denaturing sequencing gel. Dried gels were exposed overnight and visualized using a Typhoon 8600 (GE Healthcare, Piscataway, NJ). Densitometry analyses were performed using the ImageQuant software from GE Healthcare.

Which “inhibition %, high = inhibition” value does the source give for `O=c1c2ccccc2nc2sc(Nc3ccc4c(c3)CCC4)nn12` here?
Its value is 0.1%.

`O=c1c2ccc(Br)cc2nc2sc(Nc3ccc4c(c3)CCC4)nn12` was tested. Which “inhibition %, high = inhibition” value did it give?
Its value is 0.7%.
